Measured values: PubChem BioAssay AID488969 (Vanderbilt High Throughput Screening Facility, 2010)
Whole data set: some 110,000 compounds, median “z-score” near -0.1, cut for the highest 2% near 2. Many of the other results were omitted from the sample, so the highest values are more common in it than they were. Activity calls are given as the source filed them.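 The calls were made as follows: active = z-score in the third read window above 3 or below -3; inactive = the rest.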

What follows are molecules tested against Metabotropic glutamate receptor 8 (Rattus norvegicus) (UniProt P70579) (assay: rat mGluR8 modulators via GIRK flux, primary screen, cell-based, thallium flux, HTS (AID 488969)). Conditions: HEK293 rat mGluR8, GIRK (G protein-gated inwardly rectifying potassium channel) thallium flux, FluoZin2; at 10 µM; stronger effect = higher value; submaximal glutamate (EC20) added with thallium.
Chain of Metabotropic glutamate receptor 8 (Rattus norvegicus) (P70579 whole entry, looked up): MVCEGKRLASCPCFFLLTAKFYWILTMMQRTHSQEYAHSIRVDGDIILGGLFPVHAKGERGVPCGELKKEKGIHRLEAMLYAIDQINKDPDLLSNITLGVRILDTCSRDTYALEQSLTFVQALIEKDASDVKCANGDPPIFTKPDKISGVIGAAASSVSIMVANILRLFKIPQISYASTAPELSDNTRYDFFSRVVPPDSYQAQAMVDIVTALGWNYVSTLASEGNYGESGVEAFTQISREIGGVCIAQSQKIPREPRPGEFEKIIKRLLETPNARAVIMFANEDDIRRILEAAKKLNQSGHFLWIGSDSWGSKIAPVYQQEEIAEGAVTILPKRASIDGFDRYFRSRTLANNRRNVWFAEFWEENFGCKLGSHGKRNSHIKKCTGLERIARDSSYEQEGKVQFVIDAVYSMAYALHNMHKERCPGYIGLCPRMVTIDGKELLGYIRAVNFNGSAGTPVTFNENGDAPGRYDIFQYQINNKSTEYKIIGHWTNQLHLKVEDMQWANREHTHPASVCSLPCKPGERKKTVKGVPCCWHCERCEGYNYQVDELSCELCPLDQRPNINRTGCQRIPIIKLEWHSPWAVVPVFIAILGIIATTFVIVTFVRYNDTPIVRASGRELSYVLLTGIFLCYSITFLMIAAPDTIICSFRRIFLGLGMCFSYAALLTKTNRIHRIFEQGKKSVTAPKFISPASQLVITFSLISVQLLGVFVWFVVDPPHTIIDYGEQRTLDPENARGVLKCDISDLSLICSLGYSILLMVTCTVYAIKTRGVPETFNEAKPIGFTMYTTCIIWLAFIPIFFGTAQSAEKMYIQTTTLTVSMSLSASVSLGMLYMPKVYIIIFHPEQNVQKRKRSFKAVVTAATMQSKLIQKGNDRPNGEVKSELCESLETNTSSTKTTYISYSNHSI
Work on CCc1nc(SCC(=O)N2c3ccccc3CC2C)c2c(C)c(C)sc2n1 (stereo unspecified) yielded a z-score of 0.0133.
Molecule Cc1ccn2c(NC3CCCCC3)c(C(C)C)nc2c1 has a z-score of 2.52.
CCOC(=O)CNC(=O)CSc1nc(N(C)C)nc(N2CCOCC2)n1 showed a z-score of -0.116.
Work on COC(=O)c1ccc(CSc2nc3c(cnn3-c3ccccc3)c(=O)[nH]2)o1 yielded a z-score of -0.686.
For CCCCn1nnnc1SCC(=O)c1cc(Cl)ccc1OC, the z-score was -1.36.
In the case of CCOC(=O)c1nc2cc3n(c(C)c-2c1C)C(C)C(C)=C3C (stereo unspecified), the z-score is reported as -0.0669.
With Cc1cc(C)c2oc(-c3ccc(C)c(NC(=S)NC(=O)c4cccs4)c3)nc2c1 the z-score was 3.57 (active).
For COc1ccccc1N1CCN(Cc2ccc(O)c3ncccc23)CC1, the z-score was -0.0396.
CCCCC1CC(CSc2ncn[nH]2)OC1=O (stereo unspecified) was tested, and the z-score was -0.0735.
For O=C(Nc1ccc(Cl)cc1)N1CCCN(Cc2ccc(F)cc2)C1, the z-score was 2.53.
COc1ccc2cc(Br)ccc2c1CC(=O)NC1CC(C)(C)NC(C)(C)C1 was tested, and the z-score was 3.91 (active).
Work on CCOC(=O)c1ccccc1NC(=O)COC yielded a z-score of -0.129.
With Cc1nccn1CCc1nc(N)nc(N)n1 the z-score was 7.57 (active).
For CC(C)(C)c1[nH]nc2c1C(c1ccccc1OC(=O)N1CCOCC1)C(C#N)=C(N)O2 (stereo unspecified), the z-score was -2.43.
Work on Cc1cc(C)n(-c2ccc(C(=O)OCC(=O)Nc3ccc(S(=O)(=O)N4CCCCC4)cc3)cc2)n1 yielded a z-score of -0.00692.
In the case of COn1c(SC(C)C)nc2ccccc2c1=O, the z-score is reported as -0.948.
For O=C(Oc1c(Cl)cc(Cl)c2cccnc12)c1cccc([N+](=O)[O-])c1, the z-score was 9.18 (active).
In the case of COc1ccc(-n2c(C)cc(C(=O)CN3C(=O)c4ccccc4C3=O)c2C)cc1, the z-score is reported as 0.595.
For COC(=O)c1sc(NC(=S)NC(=O)c2ccccc2Cl)nc1C, the z-score was 5.46 (active).
With Cc1cc(/N=C/N(C)C)on1 the z-score was -0.0351.
For Cc1ccc(-c2nnc3n2CCCCC3)cc1, the z-score was 0.0634.
Cc1nc2ccccn2c1C(=O)NN gave a z-score of 2.34.
In the case of COc1ccc(NC2=CC(c3ccc(OC)c(OC)c3)N(c3ccc(OC)cc3)C2=O)cc1 (stereo unspecified), the z-score is reported as -0.044.
With CCOC(=O)c1cc(NC(=O)N(C(C)C)C(C)C)c(C)nc1C the z-score was 0.0304.
S=C(Nc1cccc2ccccc12)N1CCN(c2ncccn2)CC1 gave a z-score of -0.1.
For NC(=O)CSc1nc(O)cc(=O)n1-c1ccccc1, the z-score was 0.418.
Work on CCOc1ccc(-c2nc(-c3ccc(OC)cc3)no2)cc1OCC yielded a z-score of 2.87.
With O=C(CCNC(=O)Cn1ccc2ccccc2c1=O)NCCc1ccccc1Cl the z-score was -0.0359.
With O=C(c1nc2ccccc2s1)N1CCSCC1 the z-score was 0.0723.
Work on CC(C)(C)c1ccccc1OCCN1CCCC1 yielded a z-score of -0.516.
In the case of O=C(/C=C/c1cccc([N+](=O)[O-])c1)NCCSc1ccccc1, the z-score is reported as -0.3.
In the case of CCOC(=O)c1cnc2c(C)c(C)ccc2c1Nc1ccc(S(=O)(=O)Nc2ncccn2)cc1, the z-score is reported as -0.177.
Work on Cc1ccc(S(=O)(=O)N2CCC(C(=O)N3CCC(C(=O)NCC4CCCO4)CC3)CC2)cc1 (stereo unspecified) yielded a z-score of 0.137.
With CC1(C)C(=O)OC(c2cccn2-c2ccc([N+](=O)[O-])cc2)C(C)(C)C1=O (stereo unspecified) the z-score was -0.471.
Work on CCCN(CCC)C1=N/C(=C\c2ccco2)C(=O)N1c1ccccc1 yielded a z-score of -0.536.
Molecule O=C(CSc1ccsc1[N+](=O)[O-])N1CCN(c2ccccc2)CC1 has a z-score of -0.247.
Molecule COc1ccc(C(C(=O)OCCN(C)C)c2ccccc2)cc1 (stereo unspecified) has a z-score of 0.325.
For CCOC(=O)c1[nH]c2ccc(OC)cc2c1NC(=S)N1CCN(c2ccc(F)cc2)CC1, the z-score was 0.623.
CCCN(CCC)CCNC(=O)CS(=O)Cc1nc(-c2ccc(C)cc2)oc1C (stereo unspecified) gave a z-score of 1.19.
C=CCc1cccc(/C=N/NC(=O)CCCNc2ccc(C)cc2)c1O gave a z-score of -0.144.
CCOC(=O)Cn1c(=N)n(Cc2ccccc2)c2ccccc21 was tested, and the z-score was 0.46.
With Clc1ccccc1CN(Cc1ccccc1)C(c1cccs1)c1nnnn1C1CCCC1 (stereo unspecified) the z-score was -0.135.
For CCOC(=O)c1c(-c2ccc(OC)cc2)csc1/N=C/N(C)C, the z-score was -0.193.
CC(=O)c1cnn(-c2cc(Oc3cccc(C)c3)ncn2)c1C gave a z-score of 2.24.
O=C(O)C1C2C=CC(C2)C1C(=O)NCCc1ccncc1 (stereo unspecified) gave a z-score of 0.718.
Molecule CCOC(=O)Cc1csc(NC(=S)NC(=O)CC(C)C)n1 has a z-score of 1.27.
For O=C(CCc1ccccc1)NNC(=S)NC(=O)c1ccc(Cl)cc1, the z-score was 3.03 (active).
For COc1ccc([N+](=O)[O-])cc1NC(=O)C(C)Sc1ccc(C)cc1 (stereo unspecified), the z-score was -0.545.
Work on O=C(Nc1nncs1)C1COc2ccccc2O1 (stereo unspecified) yielded a z-score of 0.542.
For O=C(NCCc1ccncc1)Nc1ccccc1, the z-score was 0.141.
For Cc1cnc(NC(=O)CSc2ncn(-c3ccccc3)n2)s1, the z-score was -0.143.
With C=CCc1c(C)nc(C)nc1N/N=C/c1ccc(F)cc1 the z-score was -0.164.
Cc1ccc(S(=O)(=O)N2CCCC2C(=O)O)cc1 (stereo unspecified) gave a z-score of 0.451.
With COc1ccccc1NC(=O)c1ccc(N)cc1 the z-score was 0.511.
Work on O=C(NN=C1c2ccccc2-c2ccccc21)c1ccccn1 yielded a z-score of 0.564.
Molecule CCSc1cc(N2CCCC2)nc(-c2ccccc2Cl)n1 has a z-score of -0.31.
